Assay results as given in PubChem BioAssay (Tox21).
Inconclusive results are not listed. Calls of active or inactive are those of the source. Unless noted, calls follow the shape of the dose curve; as a rule, active = well fitted curve in the direction sought with a large enough effect in the repeat runs; inconclusive = weak or mixed curves; inactive = no such curve, though single readings can be large; an effect the other way counts as inactive or inconclusive.

What was measured:
[1] = qHTS RealTime-Glo MT Cell Viability Assay in HEK293 cells - 24 hour (AID 1224886); also: top concentration of the series differs between compounds; nearly all actives have a fitted effect of over 50% in size
How it was run: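 Reads taken at 0, 8, 16, 24, 32 and 40 h from the same wells. HEK293 cells (600/well) carried RealTime-Glo reagents from seeding, with compound added after a 5 h settle at 37 C.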

[2] = qHTS RealTime-Glo MT Cell Viability Assay in HEK293 cells - 8 hour (AID 1224887); also: top concentration of the series differs between compounds; nearly all actives have a fitted effect of over 50% in size
How it was run: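 Nonlytic bioluminescent viability monitoring. HEK293 at 600 cells/well with reagent; 5 h settle; compound transfer by pintool; plates held at 37 C and read at set time points.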

[3] = A CellTox Green Cytotoxicity Assay to monitor cytotoxicity in HEK293 cells - 16 hour (AID 1224888); also: nearly all actives have a fitted effect of over 35% in size
How it was run: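 Cytotoxicity was tracked continuously in HEK293 cells by a DNA-binding dye excluded from viable cells. Compounds were transferred in DMSO 5 h after seeding; fluorescence was recorded at intervals up to 40 h.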

[4] = A CellTox Green Cytotoxicity Assay to monitor cytotoxicity in HepG2 cells - 8 hour (AID 1224890); also: nearly all actives have a fitted effect of over 45% in size
How it was run: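 Real-time, homogeneous cytotoxicity readout: dead-cell DNA staining by CellTox Green in HepG2 monolayers, fluorescence measured at timed intervals up to 40 h of continuous compound exposure.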

[5] = qHTS assay to identify small molecule antagonists of the estrogen receptor alpha (ER-alpha) signaling pathway using the BG1 cell line in the presence of 0.1 nM 17-beta-estradiol - cell viability counter screen (AID 1259241); also: nearly all actives have a fitted effect of over 40% in size
How it was run: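 VM7Luc4E2 cells (endogenous ER-alpha, 4×ERE-luciferase), hormone-starved 5 days in charcoal-stripped FBS, were treated with compounds plus 0.1 nM 17beta-estradiol for 22 hr at 37C; viability read in same wells as CellTiter-Fluor live-cell protease fluorescence.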

[6] = qHTS assay to identify small molecule antagonists of the androgen receptor (AR) signaling pathway using the MDA cell line in the presence of 0.5 nM R1881 - cell viability counter screen (AID 1259242); also: nearly all actives have a fitted effect of over 45% in size
How it was run: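 Cytotoxicity toward MDA-kb2 cells is measured by CellTiter-Fluor live-cell protease fluorescence after 16 hr compound exposure at 37C in the presence of 0.5 nM R1881 stimulator.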

[7] = molecular target: Androgen receptor (Homo sapiens) (UniProt P10275); assay: qHTS assay to identify small molecule antagonists of the androgen receptor (AR) signaling pathway using the MDA cell line in the presence of 0.5 nM R1881 (AID 1259243); also: nearly all actives have a fitted effect of over 50% in size
How it was run: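 Steps: seed MDA-kb2 cells, incubate 5 hr at 37C; pin-transfer compounds in DMSO; add R1881 to 0.5 nM final; incubate 16 hr; add ONE-Glo, wait 30 min at room temperature; read luminescence.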

[8] = molecular target: Estrogen receptor (Homo sapiens) (UniProt P03372); assay: qHTS assay to identify small molecule antagonists of the estrogen receptor alpha (ER-alpha) signaling pathway using the BG1 cell line in the presence of 0.1 nM 17-beta-estradiol (AID 1259244); also: nearly all actives have a fitted effect of over 50% in size
How it was run: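 After 5 days in hormone-depleted medium (charcoal-stripped serum, no phenol red), VM7Luc4E2 cells were seeded, incubated 24 h, then co-treated with compound and 0.1 nM (final) estradiol for 22 h before luminescence detection.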

[9] = qHTS assay to identify small molecule HDAC inhibitors - cell viability counter screen (AID 1259365)
How it was run: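 Wild-type HCT-116 cells were seeded at 1,500 per well, incubated overnight at 37 C, then exposed to compounds in DMSO for 2hr. Viability was read by CellTiter-Glo luminescence after 30min at room temperature.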

[10] = qHTS assay to identify small molecule agonists of the sonic hedgehog signaling (Shh) pathway - cell viability counter screen (AID 1259366); also: nearly all actives have a fitted effect of over 50% in size
How it was run: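 NIH/3T3-derived 3T3 Gli1-Luc cells (stable Gli1-responsive firefly luciferase reporter) were seeded, rested 4 hr at 37 C/5% CO2, then exposed to compounds in DMSO for 24 hr; viability was read by CellTiter-Fluor fluorescence in the same wells.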

[11] = qHTS assay to identify small molecule antagonists of the sonic hedgehog signaling (Shh) pathway - cell viability counter screen (AID 1259367); also: nearly all actives have a fitted effect of over 55% in size
How it was run: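 Cells: 3T3 Gli1-Luc, 2,000/well, 4 hr pre-incubation. Compounds in DMSO, then conditioned medium. Incubation 24 hr, 37C, 5% CO2. CellTiter-Fluor at 23 hr, 1 hr, fluorescence.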

[12] = qHTS assay to identify small molecule agonists of the sonic hedgehog signaling (Shh) pathway (AID 1259368; calls by dose curve; also: series mostly up to about 92 µM; nearly all actives have a fitted effect of over 15% in size)
How it was run: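 Steps: seed 3T3 Gli1-Luc cells, incubate 4 hr at 37 C, pin-transfer compounds in DMSO alongside a positive control, incubate 24 hr, add luciferase detection reagent, wait 30 min at room temperature, read luminescence.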

[13] = qHTS assay to identify small molecule antagonists of the sonic hedgehog signaling (Shh) pathway (AID 1259369; calls by dose curve; also: nearly all actives have a fitted effect of over 45% in size)
How it was run: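 Inhibition of Shh signalling is measured as reduced Gli1-response-element firefly luciferase output in an NIH/3T3-derived stable reporter clone stimulated with conditioned medium for 24hr.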

[14] = molecular target: Estrogen receptor beta (Homo sapiens) (UniProt Q92731); assay: qHTS assay to identify small molecule agonists of the estrogen receptor beta (ER-beta) signaling pathway (AID 1259377; active = well fitted activation curve with a large enough effect in the signal ratio in the repeat runs, not every such curve was filed as active; the % refers to the signal ratio)
How it was run: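 ER-beta-UAS-bla HEK293T (GripTite) cells carrying a UAS-driven beta-lactamase reporter, in medium with 2% charcoal-stripped FBS, were exposed to compounds for 16 hr at 37C; LiveBLAzer B/G FRET substrate was then added and fluorescence read after 2 hours at room temperature.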

[15] = molecular target: Estrogen receptor beta (Homo sapiens) (UniProt Q92731); assay: qHTS assay to identify small molecule antagonists of the estrogen receptor beta (ER-beta) signaling pathway (AID 1259378; active = well fitted inhibition curve with a large enough effect in the signal ratio in the repeat runs, not every such curve was filed as active; the % refers to the signal ratio)
How it was run: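 Antagonist mode: compounds added to beta-lactamase reporter HEK293T ER-beta-UAS cells stimulated with E2 (1nM final), 16 hr at 37C. LiveBLAzer B/G FRET substrate, 2 hours room temperature, fluorescence read-out.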

[16] = qHTS assay to identify small molecule agonists of the androgen receptor (AR) signaling pathway in the presence of an antagonist - cell viability counter screen (AID 1259379);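 also: MDA-kb2 human breast cancer cells carrying an MMTV luciferase reporter; series mostly up to about 92 µM; nearly all actives have a fitted effect of over 25% in size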
How it was run: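 Fluorescence from CellTiter-Fluor, added after 15 hr and read 1 hr later, gave cell viability. Cells were MDA-kb2 exposed to compounds (15 concentrations) in the presence of 3.0uM nilutamide at 37C, 0% CO2.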

[17] = qHTS assay to identify small molecule agonists of the estrogen receptor beta (ER-beta) signaling pathway - cell viability counter screen (AID 1259380); also: nearly all actives have a fitted effect of over 30% in size
How it was run: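 Same-well viability counter screen. Cells: ER-beta-UAS-bla HEK293T, plated 6 hr before compound, in 2% charcoal-stripped FBS. Compound exposure 16 hr, 37C; viability by CellTiter-Glo luminescence after 30 min at room temperature.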

[18] = qHTS assay to identify small molecule HDAC inhibitors (AID 1259364); also: top concentration of the series differs between compounds; nearly all actives have a fitted effect of over 45% in size
How it was run: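 Homogeneous cell-based luminescent assay of endogenous class I/II HDAC activity; HCT-116 cells, 2 h compound exposure, 30 min HDAC-Glo development at RT.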

[19] = qHTS RealTime-Glo MT Cell Viability Assay in HepG2 cells - 0 hour (AID 1224889); also: nearly all actives have a fitted effect of over 50% in size
How it was run: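 HepG2 suspension premixed with RealTime-Glo reagents is plated at 600 cells per well and left 5 h at 37 C/5% CO2. Compounds in DMSO then go in, and bioluminescence reflecting viable cell number is recorded over 40 h.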

[20] = qHTS assay to identify small molecule phospholipidosis (PLD) inducers (AID 1259344; active = well fitted curve in the direction sought with a large enough effect; an effect the other way counts as inactive or inconclusive)
How it was run: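 Phospholipidosis is scored by imaging LipidTOX-stained pits in HepG2 cells exposed to compound for 24 h at 37 C; pit counts and integrated intensities per well and per cell serve as outputs.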
% is scaled to controls: 0 for no effect and ±100 for the full control effect.

Estrogen receptor beta (Homo sapiens), sequence (Q92731 whole entry, looked up): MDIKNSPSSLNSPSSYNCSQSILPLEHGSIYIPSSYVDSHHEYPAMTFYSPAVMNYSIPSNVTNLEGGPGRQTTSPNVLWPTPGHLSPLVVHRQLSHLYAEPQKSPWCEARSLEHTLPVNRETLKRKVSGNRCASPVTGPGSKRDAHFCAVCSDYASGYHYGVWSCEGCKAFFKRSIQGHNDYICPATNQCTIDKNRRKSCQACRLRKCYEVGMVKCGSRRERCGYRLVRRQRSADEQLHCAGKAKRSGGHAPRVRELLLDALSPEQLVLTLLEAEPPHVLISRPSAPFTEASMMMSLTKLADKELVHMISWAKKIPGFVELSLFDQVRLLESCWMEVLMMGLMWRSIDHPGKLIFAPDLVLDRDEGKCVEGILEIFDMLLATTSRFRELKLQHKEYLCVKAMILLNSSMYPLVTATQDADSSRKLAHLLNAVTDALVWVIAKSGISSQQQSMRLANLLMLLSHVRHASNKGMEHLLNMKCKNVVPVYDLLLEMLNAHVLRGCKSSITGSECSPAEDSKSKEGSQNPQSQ
Estrogen receptor (Homo sapiens), sequence (P03372 whole entry, looked up): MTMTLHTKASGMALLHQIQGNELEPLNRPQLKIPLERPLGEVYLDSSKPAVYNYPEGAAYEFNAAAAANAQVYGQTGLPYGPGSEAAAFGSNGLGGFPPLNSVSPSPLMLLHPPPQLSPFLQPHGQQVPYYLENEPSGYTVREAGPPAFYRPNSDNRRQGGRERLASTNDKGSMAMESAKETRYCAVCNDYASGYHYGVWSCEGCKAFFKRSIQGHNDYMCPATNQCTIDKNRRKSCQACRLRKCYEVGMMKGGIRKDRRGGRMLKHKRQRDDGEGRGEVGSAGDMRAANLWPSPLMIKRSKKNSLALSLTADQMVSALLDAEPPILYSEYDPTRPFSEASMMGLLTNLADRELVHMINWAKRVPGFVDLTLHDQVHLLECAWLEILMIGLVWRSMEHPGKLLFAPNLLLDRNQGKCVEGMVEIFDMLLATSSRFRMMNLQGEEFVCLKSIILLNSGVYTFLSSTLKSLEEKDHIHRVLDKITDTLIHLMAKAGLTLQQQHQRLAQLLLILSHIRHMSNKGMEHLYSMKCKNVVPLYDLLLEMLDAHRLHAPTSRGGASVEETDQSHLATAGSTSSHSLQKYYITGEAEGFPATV
Androgen receptor (Homo sapiens), sequence (P10275 whole entry, looked up): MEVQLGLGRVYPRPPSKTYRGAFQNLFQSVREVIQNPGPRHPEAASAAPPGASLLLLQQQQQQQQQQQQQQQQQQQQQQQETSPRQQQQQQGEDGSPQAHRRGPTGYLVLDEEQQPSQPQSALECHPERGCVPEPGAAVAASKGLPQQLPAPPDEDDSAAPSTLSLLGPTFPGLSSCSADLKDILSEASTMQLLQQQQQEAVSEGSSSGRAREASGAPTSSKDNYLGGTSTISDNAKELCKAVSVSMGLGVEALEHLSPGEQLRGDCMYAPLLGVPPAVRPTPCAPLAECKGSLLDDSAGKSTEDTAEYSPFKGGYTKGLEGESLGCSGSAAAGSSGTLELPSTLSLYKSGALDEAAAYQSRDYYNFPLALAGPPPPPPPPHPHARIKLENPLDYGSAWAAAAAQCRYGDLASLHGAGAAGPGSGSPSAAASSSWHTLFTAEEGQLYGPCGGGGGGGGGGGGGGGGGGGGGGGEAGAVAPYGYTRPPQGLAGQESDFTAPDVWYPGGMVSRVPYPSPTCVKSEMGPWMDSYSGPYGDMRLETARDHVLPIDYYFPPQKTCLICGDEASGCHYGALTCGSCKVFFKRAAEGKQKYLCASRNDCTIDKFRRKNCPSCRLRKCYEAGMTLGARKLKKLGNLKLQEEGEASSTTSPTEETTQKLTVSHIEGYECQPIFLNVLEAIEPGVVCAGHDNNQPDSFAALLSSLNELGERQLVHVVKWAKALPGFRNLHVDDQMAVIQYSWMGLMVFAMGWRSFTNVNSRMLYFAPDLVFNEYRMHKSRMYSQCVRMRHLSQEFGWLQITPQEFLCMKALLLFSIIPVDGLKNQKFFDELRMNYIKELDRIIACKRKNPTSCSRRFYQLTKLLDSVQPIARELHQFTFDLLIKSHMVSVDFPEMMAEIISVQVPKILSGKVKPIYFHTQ

CC(=O)CC(=O)OC(C)(C)C
inactive: Potency [1] | Potency [2] | Potency [3] | Potency [4] | outcome [5] | outcome [6] | Potency [7] | outcome [8] | outcome [9] | outcome [10] | outcome [11] | outcome [12] | Potency [13] | Potency [14] | Potency [15] | outcome [16] | outcome [17]

COC(=O)c1ccccc1C(=O)O
inactive: Potency [1] | Potency [2] | Potency [3] | Potency [4] | outcome [5] | outcome [6] | outcome [8] | Potency [18] | outcome [9] | outcome [10] | outcome [11] | outcome [12] | Potency [13] | Potency [14] | Potency [15] | outcome [16] | outcome [17]

O=C(CN1CCNCC1)NC1CCCCC1
inactive: Potency [1] | Potency [2] | Potency [3] | Potency [19] | Potency [4] | outcome [6] | outcome [8] | outcome [20] | Potency [18] | outcome [9] | outcome [10] | outcome [11] | outcome [12] | Potency [13] | outcome [16] | outcome [17]

CN1CCOC(c2ccccc2)c2ccccc2C1 (stereo unspecified)
inactive: Potency [1] | Potency [2] | Potency [3] | Potency [19] | outcome [5] | outcome [20] | Potency [18] | outcome [9] | outcome [10] | outcome [11] | outcome [12] | Potency [13] | outcome [16] | outcome [17]

CC(C)=CCC[C@@](C)(O)[C@H]1CC=C(C)CC1
inactive: Potency [1] | Potency [2] | Potency [3] | Potency [19] | outcome [5] | outcome [6] | outcome [20] | Potency [18] | outcome [9] | outcome [10] | outcome [11] | outcome [12] | Potency [13] | Potency [15] | outcome [16] | outcome [17]

CCC[C@@H]1C[C@@H](C(=O)N[C@@H]([C@H]2O[C@H](SC)[C@H](O)[C@@H](O)[C@H]2O)[C@@H](C)O)N(C)C1
inactive: Potency [1] | Potency [2] | Potency [3] | Potency [19] | Potency [4] | outcome [6] | outcome [8] | outcome [20] | Potency [18] | outcome [10] | outcome [11] | outcome [12] | Potency [13] | Potency [14] | Potency [15] | outcome [16] | outcome [17]

CCCCCCCCCCCCCCCCCCOCCO
inactive: activity change, negative = cytotoxicity [1] -7.08% [at 15.8 µM] | activity change, negative = cytotoxicity [2] 1.44% [at 15.8 µM] | activity change [3] 5.03% [at 15.8 µM, active compounds read high] | activity change, negative = cytotoxicity [19] 2.77% [at 15.8 µM] | activity change, negative = cytotoxicity [5] 4.04% [at 19 µM] | viability change, negative = cytotoxic [6] -0.694% [at 19 µM] | activity change, negative = inhibition [8] -1.58% [at 19 µM] | activity change, negative = inhibition [18] -2.36% [at 19 µM] | activity change, negative = cytotoxicity [9] 0.0538% [at 19 µM] | viability change, negative = cytotoxic [10] 1.32% [at 19 µM] | viability change, negative = cytotoxic [11] -0.0007% [at 19 µM] | activity change [12] -0.0679% [at 18.9 µM] | activation [14] -0.0155% [at 19 µM] | activity, negative = inhibition [15] 4.09% [at 19 µM] | activity change, negative = cytotoxicity [16] -11.2% [at 19 µM] | activity change, negative = cytotoxicity [17] -1.63% [at 19 µM]

CC(C)(CO)C(O)C(=O)NCCCO (stereo unspecified)
inactive: Potency [1] | Potency [2] | Potency [3] | Potency [19] | outcome [5] | outcome [8] | Potency [18] | outcome [9] | outcome [11] | outcome [12] | Potency [13] | Potency [14] | Potency [15] | outcome [16] | outcome [17]

CCCc1ccc(O)cc1
inactive: Potency [1] | Potency [2] | Potency [3] | Potency [19] | outcome [5] | outcome [6] | outcome [8] | Potency [18] | outcome [9] | outcome [10] | outcome [11] | outcome [12] | Potency [13] | Potency [15] | outcome [16] | outcome [17]

COC(=O)c1cc(Cl)cc(Cl)c1
inactive: Potency [1] | Potency [2] | Potency [3] | Potency [19] | outcome [5] | outcome [6] | Potency [7] | outcome [8] | outcome [9] | outcome [10] | outcome [11] | outcome [12] | Potency [13] | Potency [14] | outcome [16] | outcome [17]

Nc1nnnn1-c1ccccc1
inactive: Potency [1] | Potency [2] | Potency [3] | Potency [19] | outcome [5] | outcome [6] | outcome [8] | outcome [20] | Potency [18] | outcome [9] | outcome [10] | outcome [11] | outcome [12] | Potency [13] | outcome [16] | outcome [17]
